Reference: PubChem BioAssay
For some assays here: Potency and affinity values are given separately. Active and inactive are the calls of the source.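 How the source made its calls, unless noted: active means calcium signal cut by more than 3 SD below the full-agonist control yet still positive, in both repeats and the earlier primary screen; inactive means the rest.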

Assays:
[1] = test system: TRPC4 beta (transient receptor potential cation channel C4), mouse; test: activators of mouse TRPC4 channel, confirmation, cell-based, Fluo4 calcium, HEK293 TRPC4beta/mu-opioid, duplicates, 10 µM (AID 2426;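 active means fluorescence ratio normalized to control raised more than 50% in primary screen plus both repeat runs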); conditions: Fluo4 calcium fluorescence, at 10 µM; stronger effect = higher value
[2] = test system: transient receptor potential cation channel C4 beta (TRPC4), mouse; test: activators of mouse TRPC4 channel, confirmation, cell-based, second round, Fluo4, HEK293 TRPC4beta/mu-opioid, 1 µM (AID 2461;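 active means primary screen active and over 50% activation in each of two duplicate runs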); conditions: Fluo4 calcium fluorescence, at 1 µM; stronger effect = higher value
[3] = test system: TRPC4 (transient receptor potential cation channel C4 beta), mouse; test: positive allosteric modulators of mouse TRPC4, confirmation, cell-based, second round, Fluo-4, HEK293 TRPC4beta/mu-opioid, 1 µM (AID 2554;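 active means primary screen hit whose fluorescence ratio, in both repeats, exceeds the weak agonist control mean by 3 SD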); conditions: DAMGO EC20, Fluo-4 calcium flux, at 1 µM; stronger effect = higher value
[4] = test system: TRPC4 beta (transient receptor potential cation channel C4), mouse; test: positive allosteric modulators of mouse TRPC4, confirmation, cell-based, Fluo-4, HEK293 TRPC4beta/mu-opioid (AID 2555;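 active means primary screen hit whose calcium fluorescence ratio, in both repeats, exceeds the weak agonist control mean by 3 SD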); conditions: DAMGO EC20, Fluo-4 calcium flux, at 10 µM; stronger effect = higher value
[5] = target: Short transient receptor potential channel 4 (Mus musculus) (UniProt Q9QUQ5); test: inhibitors of mouse TRPC4 channel, confirmation, cell-based, Fluo4, HEK293 TRPC4beta/mu-opioid (AID 2636); conditions: DAMGO, Fluo4 calcium flux, at 10 µM; stronger effect = higher value
[6] = target: Short transient receptor potential channel 4 (Mus musculus) (UniProt Q9QUQ5); test: inhibitors of mouse TRPC4 channel, confirmation, cell-based, second round, Fluo4, HEK293 TRPC4beta/mu-opioid, 1 µM (AID 2637;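 active means calcium signal ratio cut to more than 3 SD under the fully stimulated control mean yet still positive, in both repeats and the primary screen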;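 on inhibition: percent of integrated ratio relative to wells lacking test compound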); conditions: Fluo4 calcium flux, DAMGO, at 1 µM; stronger effect = higher value
[7] = target: Short transient receptor potential channel 4 (Mus musculus) (UniProt Q9QUQ5); test: mouse TRPC4 channel activators, dose response, cell-based, HEK293 TRPC4/mu-opioid, Fluo-4 calcium (AID 434937;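 active means primary screen activator hit with a dose response curve and TRPC4 channel activation at any tested dose; inactive means no activation, no dose response, or not a primary hit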)
[8] = target: Short transient receptor potential channel 4 (Mus musculus) (UniProt Q9QUQ5); test: TRPC4 positive allosteric modulators, dose response, cell-based, HEK293 TRPC4/mu-opioid, Fluo-4 calcium, EC20 DAMGO (AID 434941;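 active means earlier screen potentiator hit that boosts the TRPC4 ion channel at some dose, with a dose response; inactive means no potentiation, no dose response, or not a prior hit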;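 further: calcium entry triggered by an EC20 dose of DAMGO at the co-expressed mu-opioid receptor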)
[9] = target: Short transient receptor potential channel 6 (Mus musculus) (UniProt Q61143); test: inhibition of mouse TRPC6 channel, confirmation, selectivity assay for TRPC4 inhibitor project, cell-based, HEK293, membrane potential dye, duplicate (AID 434948;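 active means active in primary screen and both duplicates, each dropping signal beyond three positive-control SD with fluorescence still positive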); conditions: HEK293 TRPC6, membrane potential dye fluorescence, at 10 µM, stimulated with maximal-effect acetylcholine; stronger effect = higher value
[10] = target: Short transient receptor potential channel 6 (Mus musculus) (UniProt Q61143); test: activation of mouse TRPC6 channel, confirmation, selectivity assay for TRPC4 activator project, cell-based, HEK293, membrane potential dye, duplicate (AID 434950;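 active means membrane potential signal rise above negative control mean plus 3 SD in both duplicates, also active in the earlier TRPC4 screen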); conditions: HEK293 TRPC6, membrane potential fluorescence, at 10 µM; stronger effect = higher value
[11] = target: Short transient receptor potential channel 6 (Mus musculus) (UniProt Q61143); test: TRPC6 potentiation by TRPC4 potentiator hits, confirmation, selectivity assay for TRPC4 potentiator project, HEK293 cells, membrane potential dye, duplicate (AID 434952;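 active means compound raising the membrane signal above positive-control mean plus 3 SD in both repeats, and a primary screen hit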); conditions: HEK293 TRPC6, membrane potential dye fluorescence, at 10 µM, maximal acetylcholine added after compound; stronger effect = higher value
[12] = target: Short transient receptor potential channel 4 (Mus musculus) (UniProt Q9QUQ5); test: calcium flux activators in TRPC4/5HT1a cells, counter-screen for TRPC4 activator project, cell-based, second counter screen, HEK293 TRPC4/5HT1a, Fluo-4 (AID 434977;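 active means calcium signal rise above buffer-control mean plus 5 SD in both duplicates, and also a hit in the primary screen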); conditions: Fluo-4 calcium flux, at 10 µM; stronger effect = higher value
[13] = calcium flux inhibitors in TRPC4/5HT1a cells, confirmation, counter-screen for TRPC4 inhibitor project, cell-based, second counter screen, HEK293 TRPC4/5HT1a, Fluo-4 (AID 434978;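 active means primary screen active whose calcium signal fell more than 3 SD beyond the full-serotonin control mean in both duplicate plates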;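 on outcome: serotonin given first at submaximal then at maximal dose after compound preincubation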); conditions: Fluo-4 calcium flux, at 10 µM, serotonin added to trigger calcium flux; stronger effect = higher value
[14] = test system: TRPC4 (mouse), co-expressed with 5HT1a in HEK293; test: calcium flux potentiators in TRPC4/5HT1a cells, confirmation, counter-screen for TRPC4 potentiator project, cell-based, second counter screen, HEK293 TRPC4/5HT1a, Fluo-4 (AID 434979;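 active means signal rise over 3 SD above mean of control wells given weak agonist, in both repeats and first screen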); conditions: Fluo-4 calcium flux, at 10 µM, serotonin added at its EC20 dose; stronger effect = higher value
[15] = calcium flux activation in mu-opioid HEK293 cells, confirmation, counter-screen for TRPC4 activator project, cell-based, HEK293 mu-opioid receptor line (AID 449723;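 active means hit in primary screen, with calcium signal over 5 SD above buffer well mean in both duplicates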;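 further: counter screen cells carry the mu-opioid receptor alone and lack TRPC4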); conditions: Fluo-4 calcium fluorescence, at 10 µM; stronger effect = higher value
[16] = calcium flux enhancement in mu-opioid HEK293 cells, confirmation, counter-screen for TRPC4 allosteric potentiator project, cell-based, HEK293 mu-opioid receptor line (AID 449724;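 active means calcium signal rise more than 3 SD above the low-dose agonist control mean, in both duplicate plates and the primary screen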); conditions: Fluo-4 calcium flux, at 10 µM, compound added before EC20 DAMGO stimulus; stronger effect = higher value

Sequence of Short transient receptor potential channel 6 (Mus musculus) (Q61143 whole entry, looked up): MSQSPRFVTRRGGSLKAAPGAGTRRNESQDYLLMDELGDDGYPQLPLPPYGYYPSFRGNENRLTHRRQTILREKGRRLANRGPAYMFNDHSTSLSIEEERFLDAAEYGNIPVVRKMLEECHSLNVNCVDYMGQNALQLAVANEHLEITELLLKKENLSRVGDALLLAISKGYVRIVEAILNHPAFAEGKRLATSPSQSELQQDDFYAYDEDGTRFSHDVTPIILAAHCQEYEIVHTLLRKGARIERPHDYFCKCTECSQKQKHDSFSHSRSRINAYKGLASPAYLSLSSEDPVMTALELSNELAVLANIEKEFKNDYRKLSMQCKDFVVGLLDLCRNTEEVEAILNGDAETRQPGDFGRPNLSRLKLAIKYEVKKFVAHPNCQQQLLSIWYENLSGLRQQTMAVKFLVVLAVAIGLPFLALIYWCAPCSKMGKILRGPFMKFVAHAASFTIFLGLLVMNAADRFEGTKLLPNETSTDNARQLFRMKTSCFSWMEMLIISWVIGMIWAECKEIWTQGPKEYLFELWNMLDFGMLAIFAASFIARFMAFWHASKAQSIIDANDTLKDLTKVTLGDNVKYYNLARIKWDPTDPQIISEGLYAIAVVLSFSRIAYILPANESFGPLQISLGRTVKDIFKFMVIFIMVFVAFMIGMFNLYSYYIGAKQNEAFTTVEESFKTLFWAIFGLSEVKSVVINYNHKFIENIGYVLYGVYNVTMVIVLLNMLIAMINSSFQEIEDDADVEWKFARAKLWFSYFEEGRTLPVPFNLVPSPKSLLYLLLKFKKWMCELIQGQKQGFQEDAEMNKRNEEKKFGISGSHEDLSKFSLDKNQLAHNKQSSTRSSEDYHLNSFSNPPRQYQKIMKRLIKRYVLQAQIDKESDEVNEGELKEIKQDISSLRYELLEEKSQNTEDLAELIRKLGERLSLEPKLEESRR
Sequence of Short transient receptor potential channel 4 (Mus musculus) (Q9QUQ5 whole entry, looked up): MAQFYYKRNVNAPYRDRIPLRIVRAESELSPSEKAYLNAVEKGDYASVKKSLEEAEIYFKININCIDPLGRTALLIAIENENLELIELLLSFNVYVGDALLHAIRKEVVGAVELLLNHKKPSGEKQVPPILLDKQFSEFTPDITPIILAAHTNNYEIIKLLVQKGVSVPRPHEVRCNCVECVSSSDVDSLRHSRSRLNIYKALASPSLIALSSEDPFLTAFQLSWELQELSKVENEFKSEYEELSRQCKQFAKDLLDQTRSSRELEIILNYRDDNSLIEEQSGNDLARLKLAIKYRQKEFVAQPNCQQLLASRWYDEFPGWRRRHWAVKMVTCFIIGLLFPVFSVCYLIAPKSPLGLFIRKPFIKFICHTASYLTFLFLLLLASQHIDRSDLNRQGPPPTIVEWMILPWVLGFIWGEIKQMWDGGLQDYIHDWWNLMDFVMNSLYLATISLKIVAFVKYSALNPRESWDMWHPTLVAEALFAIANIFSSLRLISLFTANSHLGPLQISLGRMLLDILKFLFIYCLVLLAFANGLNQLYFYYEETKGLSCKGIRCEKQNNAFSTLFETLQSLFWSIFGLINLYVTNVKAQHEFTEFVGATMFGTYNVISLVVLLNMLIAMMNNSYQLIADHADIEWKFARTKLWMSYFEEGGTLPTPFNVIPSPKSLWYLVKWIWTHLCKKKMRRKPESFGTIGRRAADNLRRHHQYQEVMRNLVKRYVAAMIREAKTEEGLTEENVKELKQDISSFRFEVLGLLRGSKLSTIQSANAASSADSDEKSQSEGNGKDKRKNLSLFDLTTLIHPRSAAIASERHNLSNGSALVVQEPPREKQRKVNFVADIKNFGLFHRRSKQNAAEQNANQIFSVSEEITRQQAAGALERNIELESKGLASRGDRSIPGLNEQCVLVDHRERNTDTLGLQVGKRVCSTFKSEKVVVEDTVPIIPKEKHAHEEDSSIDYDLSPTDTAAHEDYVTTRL

Which outcome [1] does the source give for `Cc1nc2ccccc2n1CCOc1ccc(F)cc1` here?
The outcome was “inactive”.

What about the outcome [2] of the same compound?
The outcome was “inactive”.

And the outcome [3]?
The outcome was “inactive”.

What about the outcome [4] of the same compound?
The outcome was “inactive”.

And the inhibition [5]?
Its inhibition is 95% (active).

And the inhibition [6]?
The inhibition was 79% (active).

And the outcome [7]?
Its outcome is “inactive”.

And the outcome [8]?
The outcome was “inactive”.

What about the outcome [9] of the same compound?
The outcome was “inactive”.

And the outcome [10]?
The outcome was “inactive”.

What about the outcome [11] of the same compound?
The outcome was “inactive”.

And the outcome [12]?
Its outcome is “inactive”.

And the inhibition [13]?
Its inhibition is 7.92% (active).

What about the outcome [14] of the same compound?
The outcome was “inactive”.

And the outcome [15]?
Its outcome is “inactive”.

And the outcome [16]?
Its outcome is “inactive”.

With `c1ccn2cc(C34CC5CC(CC(C5)C3)C4)nc2c1` as the compound, how does the outcome [1] read?
Its outcome is “inactive”.

And the outcome [2]?
Its outcome is “inactive”.

And the outcome [3]?
Its outcome is “inactive”.

What about the outcome [4] of the same compound?
Its outcome is “inactive”.

And the inhibition [5]?
Its inhibition is 69% (active).

What about the outcome [6] of the same compound?
Its outcome is “inactive”.

What about the outcome [7] of the same compound?
Its outcome is “inactive”.

And the outcome [8]?
Its outcome is “inactive”.

And the outcome [9]?
Its outcome is “inactive”.

And the outcome [10]?
Its outcome is “inactive”.

And the outcome [11]?
Its outcome is “inactive”.

What about the outcome [12] of the same compound?
The outcome was “inactive”.

And the inhibition [13]?
The inhibition was 41.3% (active).

What about the outcome [14] of the same compound?
The outcome was “inactive”.

And the outcome [15]?
The outcome was “inactive”.

And the outcome [16]?
The outcome was “inactive”.

What does the source list for `Cc1ccc(NC(=O)CSCC(=O)OCc2cc(=O)oc3cc(O)ccc23)c(C)c1`?
outcome [1]: inactive; outcome [2]: inactive; outcome [3]: inactive; outcome [4]: inactive; inhibition [5]: 80% (active); outcome [6]: inactive; outcome [7]: inactive; outcome [8]: inactive; outcome [9]: inactive; outcome [10]: inactive; outcome [11]: inactive; outcome [12]: inactive; outcome [13]: inactive; outcome [14]: inactive; outcome [15]: inactive; outcome [16]: inactive

With `Oc1ccc(-c2csc(-c3ccccc3)n2)cc1O` as the compound, how does the outcome [1] read?
The outcome was “inactive”.

And the outcome [2]?
The outcome was “inactive”.

What about the outcome [3] of the same compound?
Its outcome is “inactive”.

And the outcome [4]?
Its outcome is “inactive”.

And the inhibition [5]?
The inhibition was 80% (active).

What about the outcome [6] of the same compound?
Its outcome is “inactive”.

What about the outcome [7] of the same compound?
The outcome was “inactive”.

And the outcome [8]?
The outcome was “inactive”.

What about the outcome [9] of the same compound?
Its outcome is “inactive”.

And the outcome [10]?
Its outcome is “inactive”.

What about the outcome [11] of the same compound?
Its outcome is “inactive”.

And the outcome [12]?
Its outcome is “inactive”.

And the outcome [13]?
The outcome was “inactive”.

What about the outcome [14] of the same compound?
The outcome was “inactive”.

And the outcome [15]?
The outcome was “inactive”.

And the outcome [16]?
The outcome was “inactive”.

What does the source list for `CC(Oc1ccc(Cl)cc1Cl)c1nc(-c2ccccn2)no1` (stereo not drawn)?
outcome [1]: inactive; outcome [2]: inactive; outcome [3]: inactive; outcome [4]: inactive; inhibition [5]: 89% (active); inhibition [6]: 53% (active); outcome [7]: inactive; outcome [8]: inactive; outcome [9]: inactive; outcome [10]: inactive; outcome [11]: inactive; outcome [12]: inactive; inhibition [13]: 22.7% (active); outcome [14]: inactive; outcome [15]: inactive; outcome [16]: inactive

Which outcome [1] does the source give for `COc1ccc(Br)cc1CNC(C)c1ccccc1` (stereo not drawn) here?
Its outcome is “inactive”.

And the outcome [2]?
Its outcome is “inactive”.

What about the outcome [3] of the same compound?
Its outcome is “inactive”.

And the outcome [4]?
The outcome was “inactive”.

And the inhibition [5]?
The inhibition was 55% (active).

And the outcome [6]?
The outcome was “inactive”.

And the outcome [7]?
The outcome was “inactive”.

And the outcome [8]?
Its outcome is “inactive”.

And the inhibition [9]?
Its inhibition is 49.5% (active).

What about the outcome [10] of the same compound?
Its outcome is “inactive”.

What about the outcome [11] of the same compound?
The outcome was “inactive”.

What about the outcome [12] of the same compound?
Its outcome is “inactive”.

What about the inhibition [13] of the same compound?
The inhibition was 23.6% (active).

What about the outcome [14] of the same compound?
The outcome was “inactive”.

And the outcome [15]?
The outcome was “inactive”.

What about the outcome [16] of the same compound?
Its outcome is “inactive”.

For `COc1ccccc1N1CCN(CCCNC(=O)Nc2ccccc2)CC1`, which outcome [1] is on record?
Its outcome is “inactive”.

What about the outcome [2] of the same compound?
The outcome was “inactive”.

And the outcome [3]?
The outcome was “inactive”.

And the outcome [4]?
The outcome was “inactive”.

What about the inhibition [5] of the same compound?
Its inhibition is 95% (active).

And the inhibition [6]?
Its inhibition is 61% (active).

And the outcome [7]?
Its outcome is “inactive”.

What about the outcome [8] of the same compound?
The outcome was “inactive”.

And the outcome [9]?
The outcome was “inactive”.

And the outcome [10]?
Its outcome is “inactive”.

What about the outcome [11] of the same compound?
Its outcome is “inactive”.

And the outcome [12]?
Its outcome is “inactive”.

And the inhibition [13]?
The inhibition was 22.6% (active).

And the outcome [14]?
Its outcome is “inactive”.

And the outcome [15]?
The outcome was “inactive”.

And the outcome [16]?
The outcome was “inactive”.

For `COc1ccc(OC)c(Nc2cc(C)nc3ccc(C)cc23)c1`, which outcome [1] is on record?
The outcome was “inactive”.

What about the outcome [2] of the same compound?
The outcome was “inactive”.

What about the outcome [3] of the same compound?
Its outcome is “inactive”.

And the outcome [4]?
Its outcome is “inactive”.

What about the inhibition [5] of the same compound?
Its inhibition is 38% (active).

What about the outcome [6] of the same compound?
Its outcome is “inactive”.

What about the outcome [7] of the same compound?
The outcome was “inactive”.

What about the outcome [8] of the same compound?
Its outcome is “inactive”.

And the inhibition [9]?
Its inhibition is 41% (active).

What about the outcome [10] of the same compound?
The outcome was “inactive”.

What about the outcome [11] of the same compound?
Its outcome is “inactive”.

And the outcome [12]?
The outcome was “inactive”.

And the outcome [13]?
Its outcome is “inactive”.

What about the outcome [14] of the same compound?
The outcome was “inactive”.

What about the outcome [15] of the same compound?
The outcome was “inactive”.

What about the outcome [16] of the same compound?
Its outcome is “inactive”.
